Among the data in ChEMBL document CHEMBL4296182, “CO-ADD screening of NIH NCI Diversity Set V” are Inhibition values, retold here.

The test system of one test is Staphylococcus aureus. The experiment in a line: Antibacterial activity against Staphylococcus aureus MRSA ATCC 43300 (CO-ADD:GP_020); MIC in CAMBH media using NBS plates, by Resazurin F(560/590). It counts as functional. The note with it: Concentration 20 uM, ASSAY_TEST Inhibition of Bacterial Growth, detection method Resazurin, Fluorescence (ex560/em590), MEDIA CAMHB, plate type 384well, CORNING #3640, time 18 hr.

The subject of a further test is Acinetobacter baumannii. The experiment in a line: Antibacterial activity against Acinetobacter baumannii ATCC 19606 (CO-ADD:GN_034); MIC in CAMBH media using NBS plates, by Resazurin F(560/590). Particulars: Concentration 20 uM, ASSAY_TEST Inhibition of Bacterial Growth, detection method Resazurin, Fluorescence (ex560/em590), MEDIA CAMHB, plate type 384well, CORNING #3640, time 18 hr. It counts as functional.

The subject of a further test is Escherichia coli. Briefly: Antibacterial activity against Escherichia coli ATCC 25922 (CO-ADD:GN_001); MIC in CAMBH media using NBS plates, by Resazurin F(560/590). It counts as functional. The note with it: Concentration 20 uM, ASSAY_TEST Inhibition of Bacterial Growth, detection method Resazurin, Fluorescence (ex560/em590), MEDIA CAMHB, plate type 384well, CORNING #3640, time 18 hr. For orientation: Alamar Blue is a resazurin reagent that responds to reducing activity.

The test system of the next test is Klebsiella pneumoniae. The note with it: Concentration 20 uM; ASSAY_TEST Inhibition of Bacterial Growth; detection method Absorption (OD600); MEDIA CAMHB; plate type 384well; NBS; CORNING #3640; time 18 hr.
A further test has as its system Candida albicans. Particulars: 20 µM.
In another test the test system is Cryptococcus neoformans. Particulars: Concentration 20 uM; ASSAY_TEST Inhibition of Fungal Growth; detection method Resazurin; Absorption (OD600-OD570); plate type 384well; NBS; CORNING #3640.

For part of these data: Measured potencies and affinities stand elsewhere.

Take `CCC12CCCN3CCc4c(n(c5ccccc45)C(O)(C(=O)OC)C1)C32` (stereo not given): the Inhibition with Staphylococcus aureus is 7.39%; in the test on Acinetobacter baumannii it was 9.61%; in the test on Escherichia coli it was 2.09%; in the test on Klebsiella pneumoniae, 11.45%; in the test on Candida albicans it was 0.39%; in the test on Cryptococcus neoformans, 5.96%.

Take `Cn1c2c(c(=O)n(C)c1=O)NC1(N2)C(=O)Nc2ccccc21` (stereo not given): the Inhibition with Staphylococcus aureus was 7.94%; in the test on Acinetobacter baumannii, -15.14%; in the test on Escherichia coli it was 2.31%; in the test on Klebsiella pneumoniae, 1.11%; with Candida albicans, 4.78%; in the test on Cryptococcus neoformans it was -2.52%.

`Cc1cc(S)nc(S)n1`: the Inhibition was 19.64% in the test with Staphylococcus aureus; -5.84% with Acinetobacter baumannii; 8.34% in the test with Escherichia coli; 8.54% with Klebsiella pneumoniae; -0.64% in the test on Candida albicans; -0.35% in the test with Cryptococcus neoformans.

Turning to `CCCCSc1cc(O)nc(N)n1`, the Inhibition with Staphylococcus aureus was -2.6%; in the test with Acinetobacter baumannii, -7.06%; with Escherichia coli, 16.01%; in the test with Klebsiella pneumoniae it was 10.64%; in the test with Candida albicans, -1.45%; in the test with Cryptococcus neoformans, -8.65%.

For the molecule `CCOC(=O)c1nc(SC)n(C)c1C(=O)OCC`, the Inhibition in the test on Staphylococcus aureus was 10.21%; with Acinetobacter baumannii it was -12.95%; with Escherichia coli, 18.32%; in the test with Klebsiella pneumoniae it was 2.22%; in the test with Candida albicans, 0.39%; with Cryptococcus neoformans, -13.08%.

Consider `COc1ccc2c(n1)Sc1nc3ccccc3nc1N2`, for which the Inhibition in the test on Staphylococcus aureus is 9.7%; with Acinetobacter baumannii, -15.29%; with Escherichia coli, 7.15%; in the test with Klebsiella pneumoniae, 4.25%; with Candida albicans it was 3.02%; with Cryptococcus neoformans, -8.75%.

Consider `C[C@]12CC[C@H](O)CC1=CC[C@@H]1[C@@H]2CC[C@]2(C)c3n[nH]cc3C[C@@H]12`, for which the Inhibition in the test on Staphylococcus aureus is 17.35%; with Acinetobacter baumannii it was 7.15%; in the test on Escherichia coli, 13.22%; with Klebsiella pneumoniae, 4.71%; with Candida albicans it was -0.24%; in the test on Cryptococcus neoformans, -13.74%.

As to `Nc1o[nH]c(=O)c1C1CCCCC1`, the Inhibition is 7.44% in the test with Staphylococcus aureus; -3.3% in the test with Acinetobacter baumannii; 16.54% in the test on Escherichia coli; 10.69% with Klebsiella pneumoniae; 1.7% in the test on Candida albicans; -0.63% in the test with Cryptococcus neoformans.

Regarding `COc1ccc(NC2=NC(C)(CO)CS2)cc1` (stereo not given), the Inhibition in the test on Staphylococcus aureus was 33.41%; in the test on Acinetobacter baumannii, -4.98%; in the test on Escherichia coli, 1.2%; with Klebsiella pneumoniae, 15.06%; in the test on Candida albicans it was 1.85%; in the test with Cryptococcus neoformans, 5.77%.

Consider `CCN1CCC(Nc2ccnc3cc(Cl)ccc23)CC1`, for which the Inhibition in the test on Staphylococcus aureus was 11.96%; in the test with Acinetobacter baumannii, -0.07%; in the test with Escherichia coli, -4.98%; in the test on Klebsiella pneumoniae, 16.53%; with Candida albicans it was 2.51%; in the test on Cryptococcus neoformans it was -6.53%.

For the molecule `CCCc1nc2c(=O)n(C)c(=O)n(C)c2[nH]1`, the Inhibition is 14.39% in the test with Staphylococcus aureus; -13.67% with Acinetobacter baumannii; 8.23% in the test on Escherichia coli; 14.55% with Klebsiella pneumoniae; 2.02% in the test on Candida albicans; -4.69% in the test with Cryptococcus neoformans.

For `CC1(C)CCCC2(C)C(OCCO)=CC(=O)C=C12` (stereo not given), the Inhibition in the test on Staphylococcus aureus was 7.52%; in the test with Acinetobacter baumannii it was 8.39%; in the test on Escherichia coli it was 0.39%; with Klebsiella pneumoniae, 20.08%; in the test with Candida albicans, 2.7%; in the test with Cryptococcus neoformans, -10.94%.

With `CCOC(=O)c1cc[nH]c1CC(=O)NC`, the Inhibition in the test with Staphylococcus aureus was 7.18%; in the test with Acinetobacter baumannii, 12.41%; in the test on Escherichia coli, -1.94%; in the test on Klebsiella pneumoniae, 10.9%; with Candida albicans, 1.71%; with Cryptococcus neoformans it was -10.3%.

In the case of `Cc1nc(S)nc(O)c1Cc1c(O)ccc2ccccc12`, the Inhibition with Staphylococcus aureus was -11.57%; with Acinetobacter baumannii, -9.92%; in the test with Escherichia coli, 5.55%; in the test on Klebsiella pneumoniae it was 6.39%; with Candida albicans, 20.9%; with Cryptococcus neoformans it was -9.2%.

As for `CC(=O)[C@H]1CC[C@H]2[C@@H]3CCC4=CC(=O)C=C[C@]4(C)[C@H]3C(=O)C[C@]12C`, the Inhibition was 11.15% in the test on Staphylococcus aureus; -7.04% in the test with Acinetobacter baumannii; -4.55% in the test with Escherichia coli; 23.74% in the test with Klebsiella pneumoniae; 4.8% in the test with Candida albicans; -6.32% in the test with Cryptococcus neoformans.

As for `Cc1c(Cl)ccc2c(C(=O)O)cc(-c3ccccc3)nc12`, the Inhibition with Staphylococcus aureus is -8.14%; with Acinetobacter baumannii, 11.6%; in the test with Escherichia coli, 2.11%; with Klebsiella pneumoniae, 26.83%; in the test with Candida albicans, 2.48%; with Cryptococcus neoformans it was 13.39%.

Consider `O=S1(=O)CSCS(=O)(=O)C1`, for which the Inhibition with Staphylococcus aureus is -12.69%; in the test with Acinetobacter baumannii, -2.62%; in the test on Escherichia coli, -18.14%; in the test with Klebsiella pneumoniae it was 0.72%; in the test on Candida albicans, 5.55%; with Cryptococcus neoformans, 27.89%.

`OCc1nc2nc(Cl)c(Cl)[nH]c-2n1`: the Inhibition in the test with Staphylococcus aureus was -3.73%; with Acinetobacter baumannii, 14.74%; with Escherichia coli, -8.33%; with Klebsiella pneumoniae it was 8.57%; in the test with Candida albicans it was 1.75%; in the test on Cryptococcus neoformans it was -8.15%.

As for `CCCCC(=O)N1CCCC(C)C1` (stereo not given), the Inhibition with Staphylococcus aureus was 12.48%; with Acinetobacter baumannii, -11.97%; in the test with Escherichia coli it was 4.56%; with Klebsiella pneumoniae, -3.93%; in the test with Candida albicans, 4.76%; with Cryptococcus neoformans, -4.37%.

As to `CO/N=C1/C=C(C)C(=O)C(C)=C1C`, the Inhibition in the test on Staphylococcus aureus was 4.57%; in the test with Acinetobacter baumannii, -1.27%; in the test with Escherichia coli it was 14.83%; in the test with Klebsiella pneumoniae it was 1.18%; with Candida albicans it was -2%; in the test on Cryptococcus neoformans, -4.8%.

For `CC1=CN2C(c3cccc([N+](=O)[O-])c3)=NON(c3ccc(C)cn3)C2C=C1` (stereo not given), the Inhibition with Staphylococcus aureus was 16.79%; with Acinetobacter baumannii, -11.84%; with Escherichia coli it was 19.37%; in the test with Klebsiella pneumoniae, 7.72%; in the test with Candida albicans, 17.2%; in the test on Cryptococcus neoformans, 0.26%.

In the case of `CC(C)(CO)N1CCN(C(S)=Nc2ccccc2)CC1`, the Inhibition with Staphylococcus aureus is -0.05%; in the test with Acinetobacter baumannii, 2.01%; in the test on Escherichia coli, -1.36%; in the test with Klebsiella pneumoniae, 29.13%; in the test with Candida albicans it was 8.13%; in the test on Cryptococcus neoformans it was -5.08%.

As to `CCSc1nc(O)cc(O)n1`, the Inhibition with Staphylococcus aureus was 23.71%; in the test on Acinetobacter baumannii, -7.74%; with Escherichia coli, 11.78%; in the test on Klebsiella pneumoniae, 13.65%; with Candida albicans, 4.28%; in the test on Cryptococcus neoformans, 3.85%.

Regarding `O=C(CSc1nc2ccc([N+](=O)[O-])cc2s1)c1ccc2ccccc2c1`, the Inhibition is -1.33% in the test with Staphylococcus aureus; 12.85% in the test on Acinetobacter baumannii; 5.26% with Escherichia coli; 23.99% in the test with Klebsiella pneumoniae; 1.85% in the test on Candida albicans; 15.23% in the test on Cryptococcus neoformans.

Turning to `CN(C)c1ccc(/C=C/c2ccc3ccccc3n2)cc1`, the Inhibition in the test on Staphylococcus aureus was -2.51%; in the test with Acinetobacter baumannii, 5.82%; with Escherichia coli, 5.25%; with Klebsiella pneumoniae, 10.87%; in the test with Candida albicans, 5.63%; in the test with Cryptococcus neoformans, -14.32%.

Usually Inhibition stands for the drop in the measured response relative to a control, in per cent.
